Assay outcomes deposited in PubChem by Sanford-Burnham Center for Chemical Genomics.
APOBEC3G inh – APOBEC3G DNA deaminase inhibitors, primary screen, biochemical, fluorescence, single-stranded DNA substrate, uHTS; DNA dC->dU-editing enzyme APOBEC-3G (Homo sapiens), Q9HC16; recombinant A3G, ssDNA deamination FAM/TAMRA fluorescence; inhibition, % at 20 µM; hit rate 0.28% among 330,000; AID 493012, 2011;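 active = inhibition of at least 40% at 20 µM, with no more than 30% in the related APOBEC3A deaminase screen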;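 also: plate controls were DMSO wells with A3G for no effect and wells lacking A3G enzyme for full effect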
Target sequence (Q9HC16 whole entry, looked up): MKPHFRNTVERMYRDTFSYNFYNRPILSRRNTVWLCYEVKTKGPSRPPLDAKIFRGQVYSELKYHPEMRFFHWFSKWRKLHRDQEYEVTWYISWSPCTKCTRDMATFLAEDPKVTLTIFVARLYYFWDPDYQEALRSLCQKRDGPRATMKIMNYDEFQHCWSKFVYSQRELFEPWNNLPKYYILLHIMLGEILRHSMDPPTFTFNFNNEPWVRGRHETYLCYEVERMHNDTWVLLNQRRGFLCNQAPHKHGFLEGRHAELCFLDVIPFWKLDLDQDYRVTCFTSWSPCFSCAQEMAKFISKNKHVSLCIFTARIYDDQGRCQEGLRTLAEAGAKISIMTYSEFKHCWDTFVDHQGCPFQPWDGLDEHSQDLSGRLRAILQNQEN
APOBEC3A inh – APOBEC3A ssDNA deaminase inhibitors, primary screen, selectivity assay for APOBEC3G inhibitor project, biochemical, FAM/TAMRA oligo cleavage fluorescence | recombinant A3A, FAM/TAMRA ssDNA deamination fluorescence | inhibition, % at 20 µM | hit rate 0.41% among 330,000 | AID 493011, 2011;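 active = at least 40% inhibition at 20 µM here, with at most 30% in a related deaminase screen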;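 also: plate controls were A3A with DMSO for no effect and wells lacking A3A enzyme for full effect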
Target sequence (P31941 whole entry, looked up): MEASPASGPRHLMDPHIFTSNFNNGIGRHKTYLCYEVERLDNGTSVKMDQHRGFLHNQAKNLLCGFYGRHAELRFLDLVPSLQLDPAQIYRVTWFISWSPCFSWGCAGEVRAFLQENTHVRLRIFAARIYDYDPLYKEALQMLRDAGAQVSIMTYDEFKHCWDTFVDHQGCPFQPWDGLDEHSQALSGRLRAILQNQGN
H9c2 protect – cardioprotection against H2O2-induced cell death, primary screen, uHTS, H9c2 cells, ATPLite luminescence | H9c2 cardiomyocytes, H2O2 injury protection, 2 h | protection from H2O2 cell death, % at 20 µM | hit rate 0.63% among 360,000;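 active = compounds giving at least 50% protection of heart cells from peroxide-induced death in the single-dose screen, raw or plate-pattern-corrected value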;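 also: 0% = DMSO wells with peroxide and 100% = DMSO wells without peroxide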
TAG inh – inhibitors of triacylglycerol accumulation, primary screen, cell-based, uHTS, fluorescence, H9c2. inhibition, % at 12.5 µM. H9c2 cells, Nile Red lipid (TAG) fluorescence; cells loaded with 200 µM oleic acid. hit rate 0.66% among 230,000;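 active = pattern-corrected inhibition of lipid staining of at least 50% with the nuclear-stain viability signal not falling by more than 50%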;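 also: 0% = DMSO wells and 100% = triacsin C control wells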
PfG6PD inh – PfG6PD enzyme inhibitors, primary screen, biochemical, fluorescence intensity, uHTS | AID 504690, 2011 | glucose-6-phosphate dehydrogenase-6-phosphogluconolactonase (Plasmodium falciparum 3D7) | hit rate 0.78% among 350,000 | PfGluPho enzyme, NADPH resazurin-diaphorase fluorescence | inhibition, % at 20 µM;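 active = inhibition reaching at least a set limit at 20 µM in the primary screen, cut at about 59% in these data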;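 also: 0% = DMSO wells with substrate and 100% = DMSO wells lacking glucose-6-phosphate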
NadD block – inhibitors of S. aureus NadD, primary screen, biochemical, colorimetric, uHTS. purified NadD enzyme, colorimetric absorbance read-out. inhibition, % at 20 µM. hit rate 0.78% among 360,000; in the data active = inhibition above about 26%
PfGluPho conf – PfG6PD inhibitors, hit retest, confirmation, biochemical, fluorescence intensity, single concentration; shares compounds with PfG6PD inh; recombinant PfGluPho, NADPH-diaphorase-resazurin fluorescence; inhibition, % at 20 µM; hit rate 34% among 2,400; AID 504753, 2011;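 active = inhibition of at least 50% at 20 µM in any single replicate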;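 also: 0% = DMSO with substrate and 100% = DMSO lacking glucose-6-phosphate substrate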
Diaphorase 10uM – diaphorase inhibitors and chemical oxidizers, confirmation, counter-screen for P. falciparum G6PD inhibitor project, biochemical, fluorescence intensity, 10 µM NADPH; shares compounds with PfG6PD inh; diaphorase-coupled resazurin reduction, NADPH 10 uM; inhibition, % at 20 µM; hit rate 39% among 820; AID 504862, 2011;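 active = average inhibition reaching 50% or more with the compound at 20 µM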;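 also: resorufin red fluorescence formed as diaphorase reduces resazurin using NADPH; 0% = DMSO with enzyme and 100% = DMSO without enzyme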
Diaphorase 30uM – diaphorase inhibitors and chemical oxidizers, confirmation, counter-screen for P. falciparum G6PD inhibitor project, biochemical, fluorescence intensity, 30 µM NADPH | shares compounds with PfG6PD inh | Diaphorase/resazurin coupled assay, resorufin fluorescence | inhibition, % at 20 µM | hit rate 29% among 820 | AID 504863, 2011;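 active = inhibition averaging 50% or more, tested at 20 µM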;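 also: 0% = DMSO with enzyme and 100% = DMSO wells lacking diaphorase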
An asterisk follows results filed as active; nt = no result shown. Only some compounds are listed: those with a hit (about 2.9% of all), similar ones and a draw of the others.

SMILES	APOBEC3G inh	APOBEC3A inh	H9c2 protect	TAG inh	PfG6PD inh	NadD block	PfGluPho conf	others
Cc1cc(O)c(C(C)C)cc1N=Cc1ccccc1O	2	0	-5	-11	103*	-3	46
CCOc1ccccc1C=NNC(=O)CCCCC(=O)NN=Cc1ccccc1OCC	nt	nt	3	-13	125*	1	78*	Diaphorase 10uM=41;Diaphorase 30uM=54*
C/C(=N\Nc1cccc([N+](=O)[O-])c1)c1cc(F)ccc1O	-2	2	-18	5	84*	-11	16
C[n+]1cccc2cccc([O-])c21	nt	nt	-2	-3	82*	10	9
COC1=C(OC)C(=O)C(Sc2ccc3ccccc3c2)=CC1=O	nt	nt	-21	16	128*	15	106*	Diaphorase 10uM=82*;Diaphorase 30uM=38
NS(=O)(=O)c1cc(C(=O)OCC(=O)N2CCOCC2)ccc1Cl	-8	-4	2	nt	9	0	nt
COCC1=C(C(=O)OC)C(c2ccco2)n2ncnc2N1 (stereo unspecified)	-5	-5	-2	3	-6	0	nt
c1csc(-c2nc3nc4ccccc4nc3n2Cc2ccc3c(c2)OCO3)c1	1	0	12	21	72*	19	35
O=C(Nc1cccc([N+](=O)[O-])c1)NN1CCCCCC1	nt	nt	-24	-17	34	-7	nt
CCc1nnc(N/N=C/c2ccc(O)c(OC)c2)n1N	-7	-7	-3	0	72*	1	24
O=C(Nc1sc2c(c1C(=O)O)CCC2)c1cccc(Cl)c1	-11	-5	-3	nt	62*	-4	35
Cc1ccc(C)c(NC(=O)C(OC(=O)c2ccc(CO)cc2)c2ccccc2)c1 (stereo unspecified)	-6	3	2	-28	-8	-6	nt
Cc1c(/C=N/O)c2ccccn2c1C(=O)c1ccc(F)cc1	-9	-5	-6	nt	76*	-1	42
C(=Cc1c[nH]c2ccccc12)c1nccc2ccccc12	nt	nt	-19	-63	65*	9	4
Cc1csc(NC(C)c2nc3cc(C(F)(F)F)ccc3n2CCCO)n1 (stereo unspecified)	-6	-4	-5	-1	0	-2	nt
Cc1ccc(-c2cc3nc(C)cc(N4CCN(C(=O)c5ccoc5)CC4)n3n2)cc1	nt	nt	1	36	18	6	nt
CCN1C(=NCc2ccccc2)N[C@@H](c2ccccc2)[C@H](C(=O)OC)[C@H]1C	32	55	9	4	-17	4	nt
CCN(CC)C(=O)c1csc([C@@H]2O[C@H](CO)[C@H](O)[C@H](O)[C@H]2O)n1	nt	nt	12	7	nt	-1	nt
Cc1cc(C)c2c(=N)c3ccccc3n(CCCCCCCCn3c4ccccc4c(=N)c4c(C)cc(C)nc43)c2n1	nt	nt	-20	53*	76*	27	51*	Diaphorase 10uM=3;Diaphorase 30uM=0
C/C(=N/NC(=O)CNc1ccc(Cl)cc1C)c1ccc(C)cc1	-5	-3	-5	10	1	-1	nt
CCOC(=O)c1ccccc1NS(=O)(=O)c1ccccc1	-6	-1	2	nt	79*	-6	60*	Diaphorase 10uM=58*;Diaphorase 30uM=54*
CC(C)COc1ccc(CSCCNC(=S)Nc2ccccc2)cc1	-5	-6	-29	nt	10	-4	nt
COc1ccc([N+](=O)[O-])cc1/C=N/NC(=O)CNC(=O)C(c1ccccc1)c1ccccc1	-4	2	8	nt	139*	14	86*	Diaphorase 10uM=85*;Diaphorase 30uM=80*
CC(=NNC(=S)N1CCC1)c1ccccn1	nt	nt	43	48	50	5	nt
CN(C)c1cccc2c1c(NC(=O)c1ccc(Cl)cc1)nn2C	-9	-6	12	-8	103*	1	73*	Diaphorase 10uM=31;Diaphorase 30uM=52*
SMILES	APOBEC3G inh	APOBEC3A inh	H9c2 protect	TAG inh	PfG6PD inh	NadD block	PfGluPho conf	others
Cc1ccc(S(=O)(=O)N(C(=O)c2ccncc2)c2ccc(OC(=O)c3ccncc3)c3ccccc23)cc1	-4	0	-29	nt	74*	13	56*	Diaphorase 10uM=16;Diaphorase 30uM=-10
O=C(N/N=C/c1ccc(N2CCOCC2)s1)c1ccc(O)cc1	nt	nt	0	12	-6	6	nt
Cc1cc(C)c(S(=O)(=O)Nc2cc(SCC(=O)O)c(O)c3ccccc23)cc1C	nt	nt	nt	nt	107*	nt	98*	Diaphorase 10uM=52*;Diaphorase 30uM=39
CCNc1nc2c(c(=O)n(C)c(=O)n2C)n1CCCc1ccccc1	1	-3	-8	-22	3	-5	nt
Cc1cc(C)c(C)c(S(=O)(=O)NCCCN2CCCC2=O)c1C	-4	-1	10	-8	-6	-2	nt
C=CCC[C@H](Cc1ccc(F)cc1)C(=O)OC[C@@H](NC(=O)[C@@H](CC=C)CC(=O)N[C@@H](CO)Cc1ccccc1)C(C)(C)C	-10	-2	2	33	14	-18	nt
Cc1cc(OCCn2nc(C(=O)O)c3ccccc3c2=O)ccc1C(C)C	-6	0	6	nt	79*	-9	32
CCCOc1ccc(-c2c(C(=O)N/N=C/c3ccc(C)cc3)nnn2-c2nonc2N)cc1	-8	-2	0	7	8	-3	nt
COc1ccc(OCC(=O)Nc2ccc3c(c2)CCC3)cc1	3	0	-12	-13	-3	-11	nt
Cc1noc(C)c1COC(=O)Cc1ccc(Cl)c(Cl)c1	-2	-2	-3	9	69*	-7	33
CCOc1ccccc1NC(=O)CSc1nnnn1C1CCCC1	1	1	-2	nt	13	-2	nt
CCOC(=O)c1sc(NC(=O)c2ccncc2)c(C#N)c1C	1	3	-27	nt	78*	7	45
NC1=C(Br)C(=O)c2ncccc2C1=O	nt	nt	-18	117	108*	3	86*	Diaphorase 10uM=78*;Diaphorase 30uM=74*
c1ccc(-c2ccc(C3=Nn4c(Cn5nnc6ccccc65)nnc4SC3)cc2)cc1	28	1	0	-2	72*	26	13
O=C(N/N=C/c1cc(Cl)ccc1O)c1ccc(Br)cc1	nt	nt	31	nt	-15	5	nt
